Where “and” joins values, the source holds several entries; their conditions need not be identical. Equal values may be shown once. Compounds without any hit were thinned out: in the full panel of roughly 79,000, 15% have a hit. Values without a mark were called inactive. Calls of active or inactive are those of the source. Rule as the data show it: active = growth inhibition above about 70%; inactive = the rest.
Columns and labels:
[1] = NCI Yeast Anticancer Drug Screen. Data for the rad50 strain (AID 155);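 also: 0% = growth of vehicle-only cultures of the same strain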; conditions: S. cerevisiae rad50 strain growth inhibition; at 50.0 µM; active compounds read high
Summary of the method: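 Yeast carrying a defined DNA repair defect were exposed to test compounds, and growth was compared with vehicle-treated controls to give percent inhibition.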

[2] = NCI Yeast Anticancer Drug Screen. Data for the mec2-1 strain (AID 157); conditions: S. cerevisiae mec2-1 strain, at 50.0 µM, active compounds read high
Summary of the method: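 Each compound was tested on mec2-1 yeast, a strain altered in DNA damage repair or cell cycle control. Growth inhibition is reported relative to vehicle.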

[3] = NCI Yeast Anticancer Drug Screen. Data for the sgs1 mgt1 strain (AID 161);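 also: 0% = growth of cultures given vehicle only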; conditions: S. cerevisiae sgs1 mgt1 strain, at 50.0 µM, active compounds read high
Summary of the method: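 Inhibition of yeast growth, normalised to vehicle-treated controls, is reported for a strain bearing genetic alterations in DNA damage repair.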

[4] = NCI Yeast Anticancer Drug Screen. Data for the cln2 rad14 strain (AID 165);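 also: 0% = growth equal to vehicle treated cultures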; conditions: S. cerevisiae cln2 rad14 strain, at 50.0 µM, active compounds read high
Summary of the method: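 Test compounds were added to cln2 rad14 yeast cultures; inhibition of growth was then determined by comparison with vehicle treatment.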

[5] = NCI Yeast Anticancer Drug Screen. Data for the bub3 strain (AID 167); conditions: S. cerevisiae bub3 mutant strain, at 50.0 µM, active compounds read high
Summary of the method: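 Compounds were applied to a genetically altered yeast strain carrying a cell-cycle control defect. Growth inhibition was scored against vehicle-treated controls.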

[6] = NCI Yeast Anticancer Drug Screen. Data for the mlh1 rad18 strain (AID 175); conditions: S. cerevisiae mlh1 rad18 strain growth inhibition; at 50.0 µM; active compounds read high
Summary of the method: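 Inhibition values reflect reduced growth of mutant yeast versus vehicle-treated controls following compound exposure; the mutations affect DNA damage repair.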

SMILES | growth inhibition [1] | growth inhibition [2] | growth inhibition [3] | growth inhibition [4] | growth inhibition [5] | growth inhibition [6]
CC(=O)CC(C)=O.CC(=O)CC(C)=O.[Mn] | 17.1% | 1.05% | 1.75% | -42.2% | -3.3% | -2.5%
CCC(=O)N(c1ccccc1)C(C)CN1CCC(O)(c2ccccc2)CC1 (stereo not drawn) | 4.2% | -12.4% | 5.9% | -37% | -10.4% | -8.15%
C/C(=C\C(C)C)C1(C)C(=O)NC(=O)NC1=O | 8.85% | 11.4% | -6.3% | 4.95% | 4.4% | -19.3%
Nc1ccc(/C=C/C(=O)Nc2ccc(S(=O)(=O)F)cc2)cc1 | 22.4% | 96.2% (active) | 21.1% | 40.1% | 99% (active) | 95.5% (active)
CC1=CC23C(COC(=O)C24CO4)C(C(=O)O)=CC3C1C (stereo not drawn) (tested in a mixture with another compound) | 38% | 29% | 34.5% | 33.4% | 17.9% | 30.4%
N#Cc1ccc(NN=O)cc1 | 15.9% | -3.15% | 10.4% | -0.2% | 25% | 28.1%
CC(C)(O)C1=CC23CC(C)(C(=O)O)C4CCCCC4(C)C2CC1OO3 (stereo not drawn) | 21.4% | -7.3% | 32% | 11.4% | -10.3% | 25.4%
CC1CCCN(C(c2ccccc2)C(O)c2ccccc2)C1 (stereo not drawn) | 5.9% | 1.35% | 13.2% | -19.4% | 46.5% | 7.6%
CCCCCCCCCCCCCCC[As](=O)(O)CCCCCCCCCCCCCCC | 21.8% | 0.75% | 11.9% | 8.45% | 6.75% | 12.9%
COc1cc([N+](=O)[O-])ccc1[As](=O)(O)O | 0% | -4.1% | 8.95% | -63.5% | 10.7% | -1.05%
COc1ccc(NC2Oc3cc4c(cc3C(c3cc(OC)c(OC)c(OC)c3)C2C)OCO4)cc1 (stereo not drawn) | -1.25% | 18.9% | 25.3% | -13.2% | 17.1% | 12%
O=Cc1ccccc1O.[Pr] | 29.1% | -24.4% | 37% | 8.4% | 24.4% | 28.6%
CCOC(=O)C1Cc2ccc(OC)cc2C2=CC(=O)CCC21 (stereo not drawn) | -13.4% | -16.9% | -9.4% | 1.65% | 5.4% | -1.15%
C/C=C(\CC)C1(CCC)C(=O)NC(=O)NC1=O | 15.1% and 5.2% | 13.1% and 3% | 5.25% and 22.8% | 17.4% and -7% | 1.35% and -0.4% | 7.75% and -3.65%
CCOC(=O)C(Cc1ccc(N(CCCl)CCCl)cc1)NC(=O)C(N)CO (stereo not drawn) | -4.05% | 17.6% | 4.75% | -1.3% | 12.3% | 7.5%
CC(NC1=NCCO1)c1ccccc1Cl (stereo not drawn) | -8.85% | -29% | 5.45% | -27.9% | -12.9% | -48%
CN(C)C(=O)Sc1ccc(S(=O)(=O)F)c(Cl)c1Cl | 26.4% | 13.3% | 31.1% | 21.9% | 3.25% | 24.6%
C1CCN2CC3CCCN4CCCC(C2C1)C34 (stereo not drawn) | 5.5% and 7.1% | -21.9% and -1.05% | 7.3% and -16.1% | -0.35% and -0.5% | -11.9% and -6.6% | -96.5% and -85.2%
c1ccc2c(c1)CN1Cc3ccccc3C2C1 | 6.6% | -12.3% | -13.5% | -13.7% | 2.65% | -6.35%

SMILES | growth inhibition [1] | growth inhibition [2] | growth inhibition [3] | growth inhibition [4] | growth inhibition [5] | growth inhibition [6]
CCCCCCCCCCOC(=O)CC(C)=O.CCCCCCCCCCOC(=O)CC(C)=O.[Ni+2] | -37.5% | -9.3% | -26.4% | -45.1% | 2.3% | -39%
Cc1c(OCC(=O)N/N=C/c2ccc(N(CCCl)CCCl)cc2)ccc2c(=O)c3ccccc3oc12 | -1.95% | -10.3% | -3.15% | -15.5% | 13.8% | -8.35%
CCCC(C)C1C(=O)N(C)C(=O)N(C)C1=O (stereo not drawn) | 14.2% | -1% | 11.4% | 9.9% | -4.75% | 14.9%
C/C=C/C(C)C1(CC)C(=O)NC(=S)NC1=O (stereo not drawn) | 8.8% | 9.65% | 9% | 10.6% | -11.3% | -13.1%
CCCCCCCCCCCCCCCCCCC[As](=O)(O)CCCCCCCCCCCCCCCCCCC | 46.2% | 19.2% | 23.4% | -2.2% | 13.4% | 30.4%
O.O=[Se](=O)(O)O.[NH-]C1CCCCC1[NH-].[Pt+2] (stereo not drawn) | -16.1% | -16.9% | -16.1% | -21.5% | -36.1% | -55.5%
O=C(OCc1nc2ccccn2c1[N+](=O)[O-])N(CCCl)CCCl | -42.6% | -21.5% | -35.6% | -10.8% | 16.9% | -46%
CC(C)N(C(=O)SCC(Cl)=C(Cl)Cl)C(C)C | -2.95% | -15.8% | -0.35% | -3.05% | -12.3% | 30%
Oc1ccccc1-c1ccccc1 | 16.6% and 17.9% | 11.1% and 14.4% | 11% and 8.2% | -16.1% and 0.75% | -2.55% and -8.25% | 21.4% and 20.1%
CC1(C)SC2C(NC(=O)COc3ccccc3)C(=O)N2C1C(=O)O (stereo not drawn) (tested in a mixture with another compound) | -3.75% | 8.1% | 2.3% | -24.4% | -2.15% | 10%
O=S1(=O)N2CN3CCN(C2)CN1C3 | 36.5% | 40.4% | 31.4% | -25.3% | 12.1% | 34%
COC(=O)C[CH2][Sn]([CH2]CC(=O)OC)([c]1ccccc1)[c]1ccccc1 | 7.95% | 30.7% | -6.7% | -15.7% | 14.4% | -25.4%
CC(C)=CC1C(C(=O)OCCOc2ccccc2)C1(C)C (stereo not drawn) | -0.75% | -6.5% | 10.2% | -26.6% | -13.6% | -2.05%
CN1CCC(C(O)(c2ccccc2)c2ccccc2)CC1 | -1.95% | -11.3% | 12.3% | -39.1% | -6.45% | -25.4%
N#CC(C#N)=Cc1ccco1 | -7.95% | 6.15% | 24.7% | -42.4% | -3.85% | 5.5%
C[CH2][Sn](/[CH]=C/C=C/OC)([CH2]C)[CH2]C | 36.5% | 47% | 66.2% | 16.8% | 83.4% (active) | 89.7% (active)
CCCCCCCCCC[As](=O)(O)O | 41.8% | 22.2% | 8.6% | 21.9% | 18.9% | 16.9%
O=[As](O)(O)c1ccc2nc3cc([As](=O)(O)O)ccc3nc2c1 | -11.1% | -3% | -20.4% | 3.8% | 2.35% | -30.9%
C[N+](C)=c1nc(N2CCc3ccccc3C2)ss1 | 27% | 37% | 26.4% | -19.4% | 12.1% | 47.7%

From PubChem BioAssay (NCI)
